# Data as given in PubChem BioAssay AID777 (Sanford-Burnham Center for Chemical Genomics, 2007).
# About 19,000 (20%) of roughly 96,000 compounds were called active. Not all results are given here. A number with no mark means an inactive call.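 The calls were made as follows: active = blocking of liver enzyme CYP2C9 beyond about 50% at 5 µM (limit read from the data); inactive = the rest.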
# Molecular target: Cytochrome P450 2C9 (Homo sapiens) (UniProt P11712)
# Assay: blockers of cytochrome P450 2C9 activity – biochemical, luminescence, ADME assay, primary screen (AID 777)
# Settings: CYP2C9 Supersomes, luciferin-H conversion, at 5 µM, active compounds read high
# Chain of Cytochrome P450 2C9 (Homo sapiens) (P11712 whole entry, looked up): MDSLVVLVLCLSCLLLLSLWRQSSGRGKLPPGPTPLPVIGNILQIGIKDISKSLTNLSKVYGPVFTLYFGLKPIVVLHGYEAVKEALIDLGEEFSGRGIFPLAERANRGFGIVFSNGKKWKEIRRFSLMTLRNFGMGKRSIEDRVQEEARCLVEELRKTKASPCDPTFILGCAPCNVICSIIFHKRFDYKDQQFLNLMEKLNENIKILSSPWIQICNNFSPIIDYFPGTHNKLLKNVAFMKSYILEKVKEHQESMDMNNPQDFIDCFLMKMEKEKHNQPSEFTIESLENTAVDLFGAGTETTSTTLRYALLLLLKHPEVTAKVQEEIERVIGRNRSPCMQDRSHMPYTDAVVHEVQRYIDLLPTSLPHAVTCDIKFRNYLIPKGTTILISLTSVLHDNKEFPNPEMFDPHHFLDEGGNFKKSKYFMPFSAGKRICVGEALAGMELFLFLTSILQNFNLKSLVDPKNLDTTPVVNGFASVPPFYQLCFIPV
row,Structure (SMILES),inhibition
1,COc1cccc(OC)c1OCCN1CCN(C(=O)c2ccco2)CC1,-24.9%
2,Cc1cccc(OCc2nnc(SCn3nnc4ccccc4c3=O)o2)c1,35.9%
3,O=C(CN1CCOCC1)N1CCCc2c1c(=O)oc1ccc(OCc3ccccc3)cc21,72.5% (active)
4,CCNc1nc(SCCOc2ccccc2)nc(N(C)C)n1,-4.3%
5,O=c1nc2s/c(=C\c3ccco3)c(=O)n2nc1Cc1ccccc1,-5.6%
6,CCN1CCN(c2c(Cl)cccc2NC(=O)c2ccc(Br)o2)CC1,64.7% (active)
7,O=C(NCc1ccccc1Cl)c1csc2c1CCCCC2,-153%
8,COc1ccccc1OCCNc1cc(N2CCOCC2)ccc1[N+](=O)[O-],55.8% (active)
9,COc1ccc(C2CC(=O)n3c(nc4ccccc43)S2)cc1OC (stereo unspecified),14.4%
10,CCC1(CC)Cc2ccccc2-c2nc3ccccc3c(=O)n21,19.3%
11,Cc1nc(SCC(=O)Nc2cc(C)on2)c2c3c(sc2n1)CCCC3,-1.7%
12,COCCNC(=O)COc1ccc(C)c(C)c1,-28.7%
13,Cc1ccc(C)c(NC(=O)C2Cc3ccccc3CN2C(=O)OCc2ccccc2)c1 (stereo unspecified),65% (active)
14,COc1cccc(-n2cc(C(=O)O)c3ccccc3c2=O)c1,0.5%
15,COCCN(CC(=O)Nc1ccccc1C)S(=O)(=O)c1ccc(S(=O)(=O)N2CCCC2)cc1,16.5%
16,Cc1ccc(-n2c(C)cc(/C=N/Nc3ccc([N+](=O)[O-])cn3)c2C)c(C)c1,13.3%
17,CC1(C)CN=C(N2CCN(c3ncnc4sc5c(c34)CCCC5)CC2)S1,39.4%
18,CSc1ccc(NC(=O)N2CC(C)OC(C)C2)cc1 (stereo unspecified),2.1%
19,COC(=O)c1oc2ccc(Br)cc2c1NC(C)=O,27.6%
20,O=C(O)c1cccc2c1C(=O)N(C1CCCCC1)C2,-13.9%
21,O=C(Cc1ccc(S(=O)(=O)N2CCOCC2)s1)NCCC(c1ccccc1)c1ccccc1,71.6% (active)
22,CS(=O)(=O)N(CC(=O)Nc1ccc(Cl)c(Cl)c1)C1CCCCC1,59.4% (active)
23,c1ccc2c(NCC3CCCO3)nc(-c3ccncc3)nc2c1 (stereo unspecified),83% (active)
24,O=C(/C=C/Sc1ncn[nH]1)c1ccc(Cl)cc1,10.9%
25,Cc1occc1C(=O)NNC(=S)NCC(C)C,12.4%
26,CCC(C)(NC(=O)c1ccccn1)C(=O)NC1CCCCC1 (stereo unspecified),12.3%

row,Structure (SMILES),inhibition
1,C=CCOC(=O)C1=C(C)NC(SCC(=O)OCC)=C(C#N)C1c1ccc(C)cc1 (stereo unspecified),64.3% (active)
2,CN(C)C(=O)c1cc(Br)ccc1Cl,-6.9%
3,COc1ccc(NC(=O)COC(=O)Cn2c(C)nc3ccccc32)cc1OC,-9.8%
4,Cc1ccc(S(=O)(=O)Cn2nnnc2CN2CCN(Cc3ccc4c(c3)OCO4)CC2)cc1,29.7%
5,CN(Cc1ccccc1)C(=O)CCNC(=O)Cn1cnc2ccccc2c1=O,24.9%
6,CCCCN(CCCC)C(=O)CCS(=O)(=O)c1ccc2c(c1)n(C)c(=O)c(=O)n2C,14.4%
7,CCC(C)(C)n1nnnc1C(c1cccs1)N1CCN(c2nc3ccccc3s2)CC1 (stereo unspecified),71% (active)
8,CCn1c(C)nc2cc(C(=O)NNS(=O)(=O)c3ccc(C)cc3C)ccc21,-5.3%
9,COC(=O)c1ccc(OCC(=O)NC(C)(C)C)cc1,14.1%
10,Cc1cc(=O)oc2cc(NC(=O)C3CC(=O)N(Cc4ccccc4)C3)ccc12 (stereo unspecified),10.4%
11,CC(=O)NC(Cc1ccc(F)cc1)C(=O)O (stereo unspecified),6.7%
12,CCOC(=O)N1CCC(NC(=O)c2cnn3ccccc23)CC1,9.8%
13,CCOCCn1c(C(C)C)nc2ccccc21,5.1%
14,CCOn1c(SC(C)C)nc2ccccc2c1=O,17.6%
15,COc1ccc(OC)c(NC(=O)Cn2c(=O)oc3ccccc32)c1,26.9%
16,Cc1cc2c(c(=O)n1Cc1ccco1)C(c1ccccc1)C(C#N)=C(N)O2 (stereo unspecified),1.2%
17,COC(=O)c1[nH]c2ccccc2c1NC(=O)CN1CCCc2ccccc21,88.7% (active)
18,COC(=O)c1cc(NC(=O)CC2C(=O)NCCN2C(=O)c2ccc(F)cc2)cc(C(=O)OC)c1 (stereo unspecified),46.6%
19,CCOC(=O)C1CCCN(C(=O)c2ccc(CS(=O)(=O)c3ccc(Br)cc3)o2)C1 (stereo unspecified),49.8%
20,CC(C)(C)c1ccc(NC(=O)NCc2ccco2)cc1,-17.8%
21,CCCn1c(O)c(CN2CCCC(C)C2)c(C)c(C#N)c1=O (stereo unspecified),5.2%
22,CCOC(=O)N1CCC(Nc2c(NCCCN3CCN(CC)CC3)c(=O)c2=O)CC1,-19.9%
23,O=C(Nn1cnc2ccccc2c1=O)c1ccc(F)cc1Cl,-8.6%
24,CCN(c1ccccc1)S(=O)(=O)c1ccc(NC(=O)C(C)(C)C)cc1,31.5%
25,CCOC(=O)N1CCN(C(=O)c2nn(-c3ccc(C)cc3)c(=O)c3c2c2ccccc2n3C)CC1,8.8%
